Assay outcomes as filed in PubChem.
Pol III holo inh: DNA polymerase III holoenzyme inhibition; hit rate 0.25% among 71,000; reconstituted DNA polymerase III holoenzyme replication, biochemical; Potency, µM (doses to about 57.1 µM), for inactives: at the highest dose activity change, negative = inhibition; AID 603
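Reconstituted *E. coli* holoenzyme (0.35 nM Pol III, 1 nM beta, 154 nM SSB, 2 nM primase) was preincubated with compound for 15 min at RT. Synthesis on 1.4 nM ssM13Gori ran 35 min, then was stopped with PicoGreen/EDTA and read as dsDNA fluorescence.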
Tau filament bind: tau filament binding; P10636; recombinant tau filaments, thioflavin S fluorescence, 15 h; filaments grown with octadecylsulfate alongside compound; Potency, µM (doses to about 57.1 µM), without a hit: at the highest dose activity change, negative = inhibition; hit rate 2% among 71,000; AID 596;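 note: actives lower thioflavin S fluorescence by blocking filaments or displacing dye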
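Tau 2 uM in ThS buffer dispensed; compound added; 60 uM ODS added (finals 1 uM tau, 30 uM ODS); 15 h 37 C; fluor ex450/em510.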
Luciferase inh: firefly luciferase inhibition; P08659; Potency, µM (top dose mostly 57.1 µM), without a hit: top-dose activity change, negative = inhibition, hits mostly inhibitors; hit rate 2.2% among 72,000; purified firefly luciferase, luminescence, 8 min; AID 411; note: nearly all actives have a fitted effect of over 40% in size
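Firefly luciferase (PKLight detection mix) with 10 uM ATP in pH 7.2 imidazole buffer (KCl, MgCl2, Tween 20, BSA). Compounds tested across a concentration series (qHTS). Luminescence read after 8 min at ambient temperature.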
Bst PK mod: pyruvate kinase (B. stearothermophilus) modulation | purified pyruvate kinase, luminescence ATP production; ribose 5-phosphate activator present at AC10 | Potency, µM | hit rate 1.2% among 51,000 | AID 361; in the data active = potency below about 11 µM; inconclusive = mostly about 12 µM to 25 µM;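 the screen sought inhibitors and activators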;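 note: scaled between full activation by ribose 5 phosphate and full inhibition by luteolin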
ERK AVP inh: inhibitors of vasopressin-stimulated ERK signaling pathway | HEK293-V1b, vasopressin-stimulated pERK AlphaScreen | Potency, µM (titrated, usually from 57.5 µM), for inactives: at the top dose activity, negative = inhibition, hits mostly inhibitors | hit rate 0.99% among 72,000; note: nearly all actives have a fitted effect of over 55% in size
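qHTS, compounds titrated on V1b-expressing HEK293 cells. Preincubation 30 min at 37C, vasopressin 25 nM for 5 min, lysis 10 min, bead incubation 5 hr at room temperature.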
15-hLO inh: 15-hLO (ALOX15) enzyme inhibition; P16050; purified 15hLO-1, xylenol orange hydroperoxide absorbance; Potency, µM (titrated, usually from 57.1 µM), inactives show at the top dose activity change, negative = inhibition, actives largely listed as inhibitors; hit rate 1.4% among 74,000; AID 887; note: nearly all actives have a fitted effect of over 55% in size
Target sequence (P16050 whole entry, looked up): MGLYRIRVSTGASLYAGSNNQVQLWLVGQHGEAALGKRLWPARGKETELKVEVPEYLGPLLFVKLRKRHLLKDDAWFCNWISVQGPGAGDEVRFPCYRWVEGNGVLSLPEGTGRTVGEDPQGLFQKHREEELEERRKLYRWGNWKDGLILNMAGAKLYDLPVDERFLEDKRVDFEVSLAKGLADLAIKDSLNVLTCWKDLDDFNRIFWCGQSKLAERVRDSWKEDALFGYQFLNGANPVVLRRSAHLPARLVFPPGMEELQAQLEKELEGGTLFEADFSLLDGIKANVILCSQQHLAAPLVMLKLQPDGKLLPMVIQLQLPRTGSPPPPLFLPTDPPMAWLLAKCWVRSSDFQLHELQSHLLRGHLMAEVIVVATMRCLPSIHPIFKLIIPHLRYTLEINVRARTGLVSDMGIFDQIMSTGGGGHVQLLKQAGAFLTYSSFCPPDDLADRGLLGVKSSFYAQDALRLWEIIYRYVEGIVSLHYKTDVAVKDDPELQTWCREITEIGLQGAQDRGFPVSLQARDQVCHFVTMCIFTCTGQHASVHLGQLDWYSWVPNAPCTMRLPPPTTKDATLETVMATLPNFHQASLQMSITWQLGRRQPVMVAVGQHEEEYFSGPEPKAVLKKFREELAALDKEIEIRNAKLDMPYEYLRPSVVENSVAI
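Readout: Fe(III)-xylenol orange absorbance, 573-to-405 nm ratio as reaction progress. Enzyme 40 nM purified human 15hLO-1, substrate 50 uM arachidonic acid, 6 min RT after 15 min compound preincubation; Hepes pH 7.5 buffer with Triton X-100.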
Starred values were filed as active, the others as inactive; i = inactive; ? = inconclusive; · = not tested or not shown; ! = not confirmed by another sample; [ ] = remark or other dose. Sampled rows, rich in hits. Any-hit rate of the full collection: about 6%. Unless noted, calls come from the whole dose curve; as a rule, active = well fitted curve in the direction sought with a large enough effect; inconclusive = small, poorly fitted or top-dose-only effect, or another doubt; inactive = no such curve, though single readings can be large; an effect the other way counts as inactive or inconclusive. Unless noted, % is set by controls: 0 for no effect and ±100 for the full control effect; potency is the fitted concentration of half-maximal effect.

SMILES | Pol III holo inh | Tau filament bind | Luciferase inh | Bst PK mod | ERK AVP inh | 15-hLO inh
Cc1cc(N/C=C/C(=O)c2cccc3ccccc23)no1 | · | · | 0%[25.5 µM] | 9.3* | · | ·
Cc1csc(SCC(=O)c2cc(C)n(Cc3cccs3)c2C)n1 | -3% | 18% | 4µM* | 3.2* | ? | -4%
CCOC(=O)c1cc(-c2ccccc2)sc1N | -3% | 25µM* | -10% | i | -11% | ?
COc1ccc(-c2nc3cnc(Nc4cccc(OC)c4)nc3n(C[C@H]3CCCO3)c2=O)cc1 | 1% | 107% | -2%[11.4 µM] | · | -2% | ?
Cc1cc(C)c(NC(=O)NC(=O)c2cccc(F)c2)c(C)n1 | 5% | -4% | -1% | >57 | 42% | 1%
Cc1cc2n(n1)C(c1ccc(O)cc1)Nc1ccccc1-2 (configuration not stated) | -1% | 10% | -21% | ? | 4% | -16%
COc1ccc(Nc2cc(C(=O)NCCCN3CCN(C)CC3)c3ccccc3n2)c(OC)c1 | -4% | 13µM* | -20% | · | 1% | -16%
COc1cc(NC(=O)c2ccc3c(c2)OCO3)ccc1NC(=O)C(C)C | -6% | 4% | ? | 7.1* | -15% | 2%
CC(=O)Nc1ccc(N/C=C/C(=O)c2ccc(C)o2)cc1 | -5% | 25% | 16µM* | i | ? | -3%
CCN(CC)CCCC(C)n1c(-c2ccccc2)nc2c(NC3CCCCC3)nc(C)nc21 (configuration not stated) | 0% | 31% | · | · | 13% | -28%
Cn1c(=O)c2c(nc(CN3CCN(c4ccccc4)CC3)n2Cc2ccccc2F)n(C)c1=O | -6% | -11% | 2% | >57 | -1% | -5%
CCOC(=O)c1ccccc1NC(=O)CSc1ncc(C(=O)OCC)c(N)n1 | -5% | 5% | 6% | >57 | 22% | -17%
Nc1ccc(-c2nc3ccccc3[nH]2)cc1 | -8% | -23% | 16µM* | · | · | 10%
N#Cc1cccc(NC(=O)N2CC[C@@]3(CCCN(C(=O)c4cccc(F)c4)C3)C2)c1 | -12% | -14% | -5%[11.4 µM] | · | ? | -12%
O=C1OCCC1Sc1nnc(-c2ccccc2)o1 (configuration not stated) | -2% | 12% | -15% | 8.8* | ? | -2%
CN1CCN(c2cc3c(c4c2[nH]c2ccccc24)C(=O)CC(C)(C)C3)CC1 | -11% | -2% | 1% | · | 32µM* | -17%
Cc1ccccc1-c1ccc(Nc2ccc(N3CCOCC3)cc2)nn1 | 1% | 16µM* | -5% | >57 | ? | -13%
CCNc1ncc2ncc(=O)n(CCOC)c2n1 | -9% | 56% | 0%[11.4 µM] | · | -18% | ?
Nc1ccccc1N=Nc1c(S(=O)(=O)O)cc2cc(S(=O)(=O)O)cc(O)c2c1O | 2.5µM* | -15%[11.4 µM] | ? | · | -3%[11.5 µM] | 6%[11.4 µM]
N#Cc1cccc(-c2nccc(NCc3cccs3)n2)c1 | 1% | 11% | -1%[2.29 µM] | · | ? | -13%
COc1cccc(-c2cnc(NCc3cc(Cl)ccc3O)n2C)c1 | -1% | 30% | 0% | >57 | ? | 32µM*
CN(C)[C@H]1C(=O)C(C(=O)NCN2CCCC2)=C(O)[C@]2(O)C(=O)C3=C(O)c4c(O)cccc4[C@](C)(O)[C@H]3C[C@H]12 | 3.2µM* | -10%[11.4 µM] | -1%[11.4 µM] | · | -5%[11.5 µM] | -25%[11.4 µM]
Cn1c(=O)c(-c2ccc(Cl)cc2)nc2cnc(N3CCOCC3)nc21 | 9% | 4% | 0%[11.4 µM] | · | 25% | -2%
CN1[C@@H]2CC(OC(=O)[C@@H](CO)c3ccccc3)C[C@@H]1[C@H]1O[C@H]12 (some centres not stated) | -11%[11.4 µM] | 1%[11.4 µM] | 0%[11.4 µM] | · | 22%[11.5 µM] | 7%[11.4 µM]
Cc1ccccc1-n1c(=O)/c(=C\c2ccco2)s/c1=C(/C#N)C(=O)Nc1ccccc1 | · | · | -1%[25.5 µM] | >26 | · | ·
SMILES | Pol III holo inh | Tau filament bind | Luciferase inh | Bst PK mod | ERK AVP inh | 15-hLO inh
O=C1CCCC(O)=C1C(C#Cc1ccccc1)C1=C(O)CCCC1=O | -1% | -10% | -14% | >57 | -18% | 7.9µM*
Cn1c(-c2nc(-c3ccccc3)cs2)nc2ccccc21 | · | · | · | · | -5% | ?
CC1CCC/C(=C\Nc2ccccc2C(=O)O)C1=O (configuration not stated) | -4% | 6% | -5% | >57 | 2% | 8%
O=C(Nc1ccccc1)N1CCC(c2ccccc2)C1 (configuration not stated) | -9% | 11% | 16µM* | · | 23% | 8%
COc1ccc(-c2nc(C#N)c(NCc3ccc(F)cc3)o2)cc1OC | 2% | 56% | -3% | >57 | 25µM* | -15%
Cc1cc(NC(=O)c2ccccc2)sc1C | -14% | -10% | 13µM* | · | 4% | ?
O=C(O)/C=C\c1ccc(O)c(O)c1 | -1% | -18% | 1%[11.4 µM] | · | -3%[25.7 µM] | -7%[25.6 µM]
CN1CCC2(CC1)CCN(C(=O)c1cc(C(F)(F)F)cc(C(F)(F)F)c1)CC2 | -4% | 0% | -1%[11.4 µM] | · | -17% | 2%
O=S(=O)(O)c1cc(S(=O)(=O)O)c2c(N=Nc3cccc4ccccc34)c(O)ccc2c1 | -7%[11.4 µM] | 4µM* | ? | · | ? | -6%[11.4 µM]
O=C(COc1ccc(Cl)cc1)Nc1nc(-c2cccs2)cs1 | -3% | 33% | -5% | · | 25µM* | -24%
Cc1c(C(=O)OCC2CCCO2)[nH]c2c1C(=O)CC(c1ccc(N(C)C)cc1)C2 (configuration not stated) | 5% | 53% | -6% | · | 25µM* | -5%
O=C(NCc1cccs1)O[C@H]1C[C@H]2CC[C@@H]1C2 | -5%[11.4 µM] | 0%[11.4 µM] | 0%[11.4 µM] | · | 9%[11.5 µM] | -5%[11.4 µM]
O=C(NCC1CCCO1)c1ccccc1-c1nc(-c2ccc(Cl)cc2)no1 (configuration not stated) | -3% | 18% | ? | 10* | -11% | -4%
C/C(CCN1CCc2nc(-c3ccccc3)c(-c3ccccc3)cc2C1)=N\O[C@@H](C)CN1CCCCc2nc(C)c(C)cc21 | · | · | 1%[11.4 µM] | · | 25%[11.5 µM] | -3%[11.4 µM]
Cc1ccc(-n2nc(-c3ccc(N)cc3)cc2N)cc1 | 6% | 7.9µM* | -1% | · | -25% | -2%
CCOc1ccc(NC(=O)CCn2cccc2)cc1 | · | · | · | · | · | 7%
Cc1nc2ncnn2c(N2CCN(C(c3ccccc3)c3ccccc3)CC2)c1C | -7% | 177% | 1% | >57 | 25µM* | ?
Cc1ccc(Nc2nc(N3CCOCC3)c3ccccc3n2)cc1 | -3% | ? | -6% | · | ? | ?
O=C1Cc2c([nH]c3ccc(Br)cc23)-c2ccccc2N1 | -5% | 32µM*! | ? | · | -46% | -11%[25.6 µM]
O=C1c2oc3ccc(Cl)cc3c(=O)c2C(c2cccnc2)N1Cc1ccco1 (configuration not stated) | -5% | 42% | 13µM* | · | 4% | 3%
CCCCCC[C@@H]([C@@H](C)O)n1cnc2c(N)ncnc21 | -1% | ? | 4% | · | -15% | 13µM*
Cc1cc(NC(=O)NC(=O)c2ccc(F)cc2F)n[nH]1 | -4% | 9% | 16µM* | · | 23% | 10%
c1cncc(CNc2cc(-c3ccoc3)ncn2)c1 | -17% | 105% | -2%[2.29 µM] | · | 9% | 25µM*
COc1c(O)cccc1O | · | · | · | · | 5% | 2%
CC1CCN(Cc2nc3c(c(=O)n(C)c(=O)n3C)n2Cc2c(F)cccc2Cl)CC1 | -2% | 5% | 4% | >57 | -4% | 1%
Cc1ccc(-c2cc(-c3ccc4c(c3)OCO4)c(C#N)c(N)n2)o1 | -6% | 13µM* | -10% | >57 | 4% | 10µM*
